Most compounds without a hit are left out; they make up all but 1.2% or so of the library.
Glyco luc inh: blocks N-linked glycosylation in D54 reporter cells; D54 ERlucT glycosylation luciferase reporter, 24 h; percent of 100 nM tunicamycin response; reporter increase, % at 12.5 µM; 360,000 tested, 0.23% active; AID 588692;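 active means mean luciferase reporter signal, scaled so untreated is 0 and the glycosylation-blocking control 100, at or above a set limit in every replicate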;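 further: luciferase carries N-glycosylation sites so blocking glycosylation raises the light; 0% = median of neutral control wells and 100% = median of 100 nM tunicamycin wells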
RAD52 inh: blocks human RAD52 DNA annealing; recombinant RAD52 DNA annealing, FRET fluorescence; inhibition, % at 18.7 µM; 360,000 tested, 0.46% active; AID 651710;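 active means every replicate showing at least 50% inhibition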
AF4-AF9 inh: blocks AF4 peptide binding to human AF9 | 350,000 tested, 0.47% active | P42568 | inhibition, % at 10 µM | AlphaScreen, biotin-AF4 peptide binding to FLAG-AF9;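 active means every replicate reaching a set inhibition limit, whatever the replicate mean, cut at about 25% in these data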;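 further: 0% = plate neutral control median and 100% = total signal loss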
Target sequence (P42568 whole entry, looked up): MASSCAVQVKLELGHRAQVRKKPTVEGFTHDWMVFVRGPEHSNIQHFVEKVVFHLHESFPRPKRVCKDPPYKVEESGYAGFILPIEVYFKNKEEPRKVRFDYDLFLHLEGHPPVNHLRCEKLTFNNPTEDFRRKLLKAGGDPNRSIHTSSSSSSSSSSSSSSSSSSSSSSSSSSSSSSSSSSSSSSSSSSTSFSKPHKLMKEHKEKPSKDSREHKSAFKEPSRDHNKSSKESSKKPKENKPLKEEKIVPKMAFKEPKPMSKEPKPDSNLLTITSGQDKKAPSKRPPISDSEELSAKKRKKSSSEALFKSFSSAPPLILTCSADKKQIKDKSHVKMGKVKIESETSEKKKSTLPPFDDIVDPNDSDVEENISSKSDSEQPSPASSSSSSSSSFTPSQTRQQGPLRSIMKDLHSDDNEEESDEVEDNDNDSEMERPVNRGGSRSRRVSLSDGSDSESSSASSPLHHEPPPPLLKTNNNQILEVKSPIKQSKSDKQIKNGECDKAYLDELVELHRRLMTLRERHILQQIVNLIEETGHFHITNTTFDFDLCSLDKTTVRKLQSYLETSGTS
RAD54 branch: inhibitors of human RAD54 branch migration; inhibition, % at 10.4 µM; 360,000 tested, 0.14% active; RAD54 Holliday junction branch migration, FAM/BHQ fluorescence; Q92698;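 active means mean normalized replicate activity at least 40 and at least half of replicates scoring 40 or more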;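 further: 0% = median of neutral control wells and 100% = median of positive control wells; inhibitors cause a drop in the FAM fluorescence signal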
Casp6 inh: blocks human caspase-6 cleavage activity; P55212; purified caspase-6, Z-VEID-R110 cleavage fluorescence; inhibition, % at 12.5 µM; 350,000 tested, 0.53% active;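 active means mean inhibition across replicates at least about 35%, with every replicate also reaching that limit, limit read from the data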;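 further: 0% = median of neutral control wells and 100% = no fluorescence left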
Numbers without * were called inactive; i = inactive; . = no result shown; ! = not confirmed by another sample.

SMILES	Glyco luc inh	RAD52 inh	AF4-AF9 inh	RAD54 branch	Casp6 inh
COc1ccc2oc(C(=O)N3CCN(c4ncccn4)CC3)c(C)c2c1	0	-9	-2	1	36*
Cn1c(SCCOc2ccccc2Cl)nnc1-c1ccncc1	9	-11	.	3	35*
Clc1ccc2c(NCCNC3CCCCC3)ccnc2c1	-7	22	0	43	-24
COc1ccc(NC(=O)N(C)C[C@H]2OCCCC[C@H](C)Oc3ccc(NC(=O)CCC(F)(F)F)cc3C(=O)N([C@@H](C)CO)C[C@@H]2C)cc1	.	5	2	-2	1
O=C(Nc1ccc2oc(-c3cccnc3)nc2c1)c1ccc([N+](=O)[O-])o1	35*	-15	-1	.	1
CCc1cc(-c2n[nH]c(C)c2-c2nc3ccccc3n2C)c(O)cc1O	5	4	2	0	-1
N#Cc1cccc2c1-c1ccccc1/C2=N/NC(N)=O	25	.	.	85*	.
C[C@H]1CN([C@@H](C)CO)C(=O)c2cc(NS(C)(=O)=O)ccc2O[C@@H]1CN(C)S(C)(=O)=O	.	2	-4	-1	2
CCOC(=O)C1=NS(=O)(=O)NC(C)=C1	4	-24	-8	-6	36*
COc1ccc(OC)c(NC(=O)CSc2sc3c(O)cc(=O)[nH]c3c2C#N)c1	0	-14	2	-1	43*
C[C@@H]1ON(C)[C@H]2C[C@H]3c4cc(Nc5ccccc5)ccc4CCN3C[C@@H]12	.	3	.	.	-8
O=C1C(=O)c2cccnc2-c2ncccc21	-18	42	-24	.	61*
COc1ccc2c3c([nH]c2c1)[C@H](CO)N(C(=O)CN(C)C)CC31CCN(Cc2ccccc2Cl)CC1	.	33	28*	.	-2
Cn1c(=O)c2cc(NC(=S)NC3CC3)ccc2n1Cc1ccccc1	-2	-10	4	-9	58*
O=C1c2ccccc2NC(c2ccco2)N1O (centres undefined)	1	.	.	12	.
C[C@@H]1CN([C@H](C)CO)C(=O)c2cccc(NS(=O)(=O)c3cccs3)c2O[C@H]1CN(C)C(=O)Nc1ccc(C(F)(F)F)cc1	.	-5	-1	11	-1
O=C(C[C@H]1CC[C@@H]2[C@H](COC[C@@H](O)CN2S(=O)(=O)c2ccccc2)O1)NCc1ccc(-c2ccccc2)cc1	.	75*	16	15	-9
CCS(=O)(=O)C1=NN2C(=N)/C(=C\c3ccc(OCCOc4cccc(OC)c4)c(OC)c3)C(=O)N=C2S1	2	-14	5	3	45*
COc1cccc(-c2nc(NCC3CCCO3)c3ccccc3n2)c1O (centres undefined)	3	.	.	10	.
N#Cc1c(-c2ccccc2)nc(SCC(=O)NC2CCCCC2)[nH]c1=O	1	-10	-4	.	-1
COc1ccc2c3c([nH]c2c1)[C@@H](CO)N(Cc1cccc(Cl)c1)CC31CN(C)C1	.	48	3	.	.
COc1ccc2c3c([nH]c2c1)[C@H](CO)N(Cc1ccccc1)CC31CCN(CC2CC2)CC1	.	33	26*	.	.
N#Cc1c(SCC(=O)Nc2ccc(C(F)(F)F)cc2)sc2c(O)cc(=O)[nH]c12	1	-15	1	1	41*
C[C@H](CO)N1C[C@H](C)[C@@H](CN(C)C(=O)c2ccncc2)OCc2cnnn2CCCC1=O	0	-9	-7	-2	39*!
O=C(CSc1c2c(nc3ccc(Cl)cc13)CCCC2)N1CCN(C(=O)c2ccco2)CC1	41*	-13	-4	.	2
SMILES	Glyco luc inh	RAD52 inh	AF4-AF9 inh	RAD54 branch	Casp6 inh
CCC(=O)N(C)C[C@H]1Oc2ncc(-c3ccccc3C)cc2C(=O)N([C@H](C)CO)C[C@H]1C	.	5	-5	8	0
O=C(c1ccc(NC2=NC3CS(=O)(=O)CC3S2)cc1)N1CCN(c2ccccc2F)CC1 (centres undefined)	-1	-17	48*	-8	0
NC1=C(Cl)C(=O)c2ccccc2C1=O	-14	-69	2	.	97*
Cc1nnc(N/N=C/c2ccccc2O)n1N	4	-4	-4	.	50*
CC=Cc1ccc2n(c1=O)C[C@@H]1[C@@H](CO)[C@H](C(=O)NCC3CC3)[C@H]2N1Cc1cccnc1 (mixture of isomers)	.	-1	-3	0	0
CC(C)NC(=O)Nc1ccc2c(c1)C(=O)N([C@H](C)CO)C[C@H](C)[C@@H](CN(C)S(=O)(=O)c1ccccc1)OCCCC[C@H](C)O2	.	1	1	-3	40*
Cc1ccc(-n2nnnc2SCC(=O)NC2CC2)cc1C	0	-16	0	-1	57*
Cc1nc2ncccn2c1-c1csc(Nc2ccccc2)n1	9	-1	-15	.	0
COc1ccc(-c2nc(N3CCN(C)CC3)sc2-c2ccc(OC)cc2)cc1	-3	10	34*	10	-9
Cn1c(=O)[nH]c(=O)c2c1nc(N1CCN(Cc3ccccc3)CC1)n2CCCc1ccccc1	37*	-7	.	-6	0
CCN1/C(=C/c2ccc3cc(C)cc(C)c3[n+]2CC)Sc2cc(C)ccc21	11	i	28*	i	-37
O=S(=O)(Nc1nc(-c2ccco2)c(-c2ccco2)s1)c1ccc(F)cc1F	1	-51	3	-6	62*
CC=Cc1ccc2n(c1=O)C[C@@H]1[C@@H](CO)[C@H](C(=O)N3CCC(Cc4ccccc4)CC3)N(CCC)[C@H]21 (mixture of isomers)	.	-55	3	.	1
S=C1NC2=C(CCCC2=C2SCCCS2)C(c2ccccc2)N1 (centres undefined)	-1	-18	-22	.	0
Cc1nc2ncccn2c1-c1csc(Nc2ccc(N(C)C)cc2)n1	51*	4	44*	.	4
C#CCOCCOCCOCCNc1nc(N2CCN(C(=O)C([C@@H](C)O)n3cc([C@@H](N)CCCCN)nn3)CC2)nc(N2CCN(C(=O)[C@H](CCCCN)n3cc([C@@H](N)CC(N)=O)nn3)CC2)n1 (some centres undefined)	0	41	45*	-23	-216

Compound activity (PubChem)
